D2 PAM-1: positive allosteric modulators of human D2 dopamine receptor; HEK293 T-REx D2, calcium flux, EC20 dopamine potentiation; potentiation, % at 10 µM; hit rate 0.34% among 340,000; AID 485347;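 active = potentiation over 3 SD above the plate norm, cut at about 30% in these data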
Target sequence (P14416 whole entry, looked up): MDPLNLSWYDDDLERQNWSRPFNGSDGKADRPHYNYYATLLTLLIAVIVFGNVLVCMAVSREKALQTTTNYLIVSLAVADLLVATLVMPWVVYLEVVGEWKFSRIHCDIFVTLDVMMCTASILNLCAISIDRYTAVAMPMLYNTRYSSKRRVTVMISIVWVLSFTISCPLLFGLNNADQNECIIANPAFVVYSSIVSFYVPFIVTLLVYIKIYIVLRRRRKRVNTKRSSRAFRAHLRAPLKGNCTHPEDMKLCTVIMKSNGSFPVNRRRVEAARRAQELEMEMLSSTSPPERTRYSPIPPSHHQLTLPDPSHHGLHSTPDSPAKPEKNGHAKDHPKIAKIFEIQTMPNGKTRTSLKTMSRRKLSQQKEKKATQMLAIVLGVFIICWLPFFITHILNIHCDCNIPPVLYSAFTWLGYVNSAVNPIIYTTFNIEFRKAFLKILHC
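Calcium flux readout, no-wash dye, 1 read/s. Inducible HEK293 Trex D2 line, overnight 30 C. Compound alone 180 s (agonist flags), then EC20 dopamine, another 180 s to score potentiation.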
D2 ag-1: activates the human D2 dopamine receptor | AID 485358 | hit rate 0.53% among 340,000 | P14416 | activation, % at 2 µM | HEK293 T-REx D2 cells, calcium flux agonist mode;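 active = activation over 3 SD above normal in the single-dose calcium agonist read, cut at about 30% in these data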
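Tetracycline-induced HEK293 T-REx cells with force-coupled D2 receptor, plated overnight at 30 C, loaded with no-wash calcium dye. After a 10 s baseline, compound was pin-added and calcium flux read kinetically for 180 s; calcium rises flagged agonists.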
D2 antag: antagonizes the human D2 dopamine receptor. P14416. HEK293 TREx D2 cells, calcium flux, dopamine EC80. inhibition, % at 10 µM. hit rate 2% among 340,000. AID 485344; in the data active = inhibition above about 30%; inactive = below that, where a call was filed
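Read-out: kinetic calcium fluorescence (1 cycle/s) in inducible HEK293 T-REx D2 cells after an EC80 dopamine addition that followed 180 s compound preincubation. Loss of the dopamine response indicates antagonism.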
D2 ag-2: human D2 receptor agonism in beta-arrestin assay. P14416. DiscoveRx PathHunter D2 beta-arrestin, luminescence, 90 min; 100% = 57 uM dopamine signal. activation, % (test concentration not listed). hit rate 0.084% among 360,000; in the data active = activation above about 40%; inconclusive = between about 15% and that limit
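Agonist mode: compounds alone added to overnight-plated D2 PathHunter cells for 90 min at 37 C, with 57 uM final dopamine (EC100) defining full response. Beta-arrestin recruitment detected by chemiluminescent reagent, read after 1 h at ambient temperature.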
D2 PAM-2: human D2 receptor positive allosteric modulation | AID 624464 | P14416 | hit rate 0.23% among 360,000 | DiscoveRx D2 beta-arrestin cells, luminescence, 90 min; 100% = 57 uM dopamine signal | potentiation, % (concentration not given with the values); in the data active = potentiation above about 50%; inconclusive = mostly about 30% to 49%
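D2 cells co-treated with compound plus 50 nM dopamine (EC20) for 90 min at 37 deg C to detect potentiation. Beta-arrestin recruitment was read as enzyme-fragment luminescence after 1 h at ambient temperature. Full response was set by 57 uM dopamine.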
D3 arrestin ag: confirmation of human D3 dopamine receptor agonists, beta-arrestin | shares compounds with D2 ag-1 | DiscoveRx D3 beta-arrestin cells, luminescence, 90 min | Potency, µM (doses to about 76.9 µM), usual class: activators | hit rate 4% among 2,300 | AID 720506; note: nearly all actives have a fitted effect of over 70% in size
D2 ag-3: activates human D2 dopamine receptor in D3 counterscreen; shares compounds with D2 ag-1; DiscoveRx PathHunter D2 beta-arrestin, luminescence, 90 min; response scale: percent relative to full dopamine signal; Potency, µM (doses to about 76.9 µM), most hits filed as activators; hit rate 5.9% among 2,300; note: nearly all actives have a fitted effect of over 70% in size
Of the large screens only hits and unclear results are named; the others gave an inactive call (follow-up assays come after a bar, where shown). Only some compounds are listed: those with a hit (about 2.4% of all), similar ones and a draw of the others. Unless noted, calls come from the whole dose curve; as a rule, active = well fitted activation curve with a large enough effect; inconclusive = small, poorly fitted or top-dose-only effect; inactive = flat fitted curve, though single readings scatter.

COC(=O)C1CCN(Cc2ccc(OCCCN3CCN(c4ccc([N+](=O)[O-])cc4)CC3)cc2)CC1	D2 ag-1 54.1, D2 antag 74.5 | D3 arrestin ag inactive | D2 ag-3 inactive
COc1ccc(CC(=O)Nc2ccc(-c3nc4ccccc4s3)cc2Cl)cc1OC	none (no result: D2 antag, D2 ag-2, D2 PAM-2)
COc1ccc(CNC(C)CCc2ccccc2)cc1 (stereo not given)	D2 ag-1 64, D2 antag 62 | D3 arrestin ag inactive | D2 ag-3 inactive
CC(OC(=O)c1ccc(-n2cnnn2)cc1)C(=O)Nc1ccc(F)c(F)c1F (stereo not given)	none | D3 arrestin ag inactive | D2 ag-3 inactive
O=C(Nc1ccccc1C(F)(F)F)c1cc2ccccc2o1	D2 antag 47 | D3 arrestin ag inactive | D2 ag-3 inactive
COc1ccc(S(=O)(=O)Nc2cccc(N(C)S(C)(=O)=O)c2)cc1Br	none
CSc1cccc(NC(=O)c2cccc(N3CCCS3(=O)=O)c2)c1	none (no result: D2 antag, D2 ag-2, D2 PAM-2)
COc1ccc(-c2cc(C)no2)cc1S(=O)(=O)NCCCN1CCN(c2ccccc2)CC1	D2 ag-1 78.1, D2 antag 80.1 | D3 arrestin ag inactive | D2 ag-3 inconclusive
COc1cc(NC(=O)C2CCCN(c3ncnc4c3nc3n4CCCCC3)C2)cc(OC)c1OC (stereo not given)	D2 ag-1 39 | D3 arrestin ag inactive | D2 ag-3 inactive
Cc1cc(=O)n2nc(N3CCC(C(=O)NCCc4ccc(Cl)cc4)CC3)sc2n1	D2 ag-1 43 | D3 arrestin ag inactive | D2 ag-3 inactive
CCc1ccc(CN(C)C(=O)c2cc(S(=O)(=O)N3CCOCC3)ccc2N2CCCC2)cc1	none
CC(C)CN1CCc2nc(Nc3ccc(F)cc3F)ncc2C1	none (no result: D2 antag, D2 ag-2, D2 PAM-2)
COc1cc(-c2nnc(NC(=O)CCS(=O)(=O)c3ccccc3)o2)cc(OC)c1OC	D2 antag 41.2 | D3 arrestin ag inactive | D2 ag-3 inactive
CCN(CC)S(=O)(=O)c1cccc(C(=O)N/N=C2\CCCC(=O)C2)c1	none
CCCC(C)NC(=O)c1cc(S(=O)(=O)N2CCCCCC2)ccc1OC (stereo not given)	none | D3 arrestin ag inactive | D2 ag-3 inactive
CC(C(=O)Nc1cccc(S(=O)(=O)N2CCOCC2)c1)N1CCN(C/C=C/c2ccccc2)CC1 (stereo not given)	D2 ag-1 51.3, D2 antag 79.9 | D3 arrestin ag inconclusive | D2 ag-3 inactive
COc1cccc(-c2cc(C(=O)N3CCOCC3)no2)c1	none
O=C(NCCc1ccccc1)c1coc(=O)c(Br)c1	D2 ag-1 39 | D3 arrestin ag inactive | D2 ag-3 inactive
CCOC(=O)C1CCN(CC(O)COc2ccc(C(C)(C)CC)cc2)CC1 (stereo not given)	D2 ag-1 65.8, D2 antag 80.2 | D3 arrestin ag inactive | D2 ag-3 inconclusive
COc1cc(Cl)c(NC(=O)CN(C)S(=O)(=O)c2ccc3[nH]c4c(c3c2)CCCC4)c(OC)c1	none (no result: D2 antag, D2 ag-2, D2 PAM-2)
O=C(O)C1CCCC2CN3CCc4c([nH]c5ccccc45)C3C(O)C21 (stereo not given)	D2 antag 57, D2 ag-2 inconclusive | D3 arrestin ag inactive | D2 ag-3 inconclusive
O=C(COc1ccccc1)NCCS(=O)(=O)N1CCN(c2ccccc2)CC1	D2 antag 77, D2 ag-2 inconclusive | D3 arrestin ag inactive | D2 ag-3 inconclusive
O=C(NNC(=O)c1cc2ccccc2o1)c1ccc(F)cc1	none
COc1cccc(OCC(O)CN2CCN(c3ccccn3)CC2)c1 (stereo not given)	D2 ag-1 73.1, D2 antag 91.5, D2 ag-2 inconclusive | D3 arrestin ag inconclusive | D2 ag-3 3.55µM
Cc1ccc(CNC(=O)c2ccc(Nc3nc4ccccc4n4nnnc34)cc2)cc1	none (no result: D2 antag, D2 ag-2, D2 PAM-2)
OC(COc1ccccc1CNCc1cccnc1)CN1CCc2ccccc2C1 (stereo not given)	none
